PubChem BioAssay (NCATS)
Values joined by “and” are separate entries in the source; they are usually repeats but may differ in a detail not shown here. Equal values may be shown once. Inconclusive results are not listed. Active and inactive are the calls of the source. Unless noted, calls come from the whole dose curve; as a rule, active = well fitted curve in the direction sought with a large enough effect; inconclusive = small, poorly fitted or top-dose-only effect, or another doubt; inactive = no such curve, though single readings can be large; an effect the other way counts as inactive or inconclusive.

How the values were obtained:
[1] = Cell Viability - N2a (AID 540); details: N2a mouse neuroblastoma cell viability; at 92.2 µM (top of the series);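 note: cells exposed to compound for 40 h at 37 °C; plate controls were DMSO alone for no effect and tamoxifen control for full effect; nearly all actives have a fitted effect of over 45% in size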
Procedure, shortened: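 N2a mouse neuroblastoma, 1500 cells/well, 5 hr settle; compound 40 hr, 37 °C; CellTiter-Glo 20 min RT; luminescence; Hill-fit AC50.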

[2] = Cellular Toxicity (caspase-3) HepG2 (AID 654);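 note: cells exposed to compound for 16 hours before reading; 0% = DMSO alone and 100% = caspase signal from 100 µM tamoxifen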
Procedure, shortened: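 Luminescent Caspase-Glo 3/7 readout after 16 hr compound exposure of human hepatocellular carcinoma HepG2 cells at 37 °C; qHTS concentration-response, normalized DMSO = 0%, 100 uM tamoxifen = 100%; AC50 by standard Hill equation.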

[3] = Cellular Toxicity (caspase-3) Hek293 (AID 664);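 note: cells exposed to compound for 16 h at 37 °C before readout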
Procedure, shortened: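 Luminescent Caspase-Glo 3/7 readout (aminoluciferin release) in HEK293 cells after 16 h compound treatment, 37 °C. Normalization: DMSO = basal, 100 uM tamoxifen = 100% stimulation. Concentration-response fitted with standard Hill equation for AC50.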

[4] = MultiTox-Fluor Cytotoxicity Assay - LYMP1-002 - Live Cells (AID 955); note: % is set by controls: 0 for no effect and ±100 for the full control effect
Procedure, shortened: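 LYMP1-002 lymphoblastoid cells; 2500 cells/well; 16 hr compound exposure, 37 C; MultiTox-Fluor reagent 60 min RT; live-cell fluorescence Ex/Em=405/510; qHTS concentration-response, Hill-equation AC50; tetraoctylammonium bromide positive control.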

[5] = MultiTox-Fluor Cytotoxicity Assay - LYMP1-002 - Dead Cells (AID 960);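 note: 0% = DMSO and 100% = tetraoctylammonium bromide; nearly all actives have a fitted effect of over 60% in size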
Procedure, shortened: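 Readout: fluorescence at 485/520 from cell-impermeant bis-AAF-R110 cleaved by proteases leaking from damaged cells. LYMP1-002 lymphoblastoid line, 16 hr compound treatment at 37 C, concentration-response in qHTS format; Hill-equation AC50 values.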

[6] = MultiTox-Fluor Cytotoxicity Assay - LYMP1-003 - Live Cells (AID 962);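 note: 0% = DMSO only and full loss = 92 µM tetraoctylammonium bromide; cytotoxic hits lower the live-cell protease signal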
Procedure, shortened: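 Readout: live-cell fluorescence (Ex/Em=405/510) from GF-AFC cleavage after 60 min MultiTox-Fluor reagent at room temperature. Lymphoblastoid LYMP1-003 cells, 16 hr compound treatment, 37 C. Concentration-response fitted to standard Hill equation for AC50.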

[7] = Cell Viability - LYMP1-003 - Assay at 24 hr (AID 963);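 note: plate controls were DMSO only for no effect and tetraoctylammonium bromide positive control for full effect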
Procedure, shortened: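 CellTiter-Glo luminescence (intracellular ATP) read after 24 hr, 37 C compound exposure of 2500 LYMP1-003 human lymphoblastoid cells/well in complete medium; qHTS concentration series; AC50 via standard Hill equation.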

[8] = Cell Viability - LYMP2-003 (AID 965);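 note: cells exposed to compounds for 24 h before reading; 0% = DMSO only and full effect = 92 µM tetraoctylammonium bromide; nearly all actives have a fitted effect of over 50% in size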
Procedure, shortened: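 CellTiter-Glo luminescence quantified ATP loss after 24 h compound treatment of LYMP2-003 lymphoblastoid cells at 37 C. Titration series were fitted with the standard Hill equation to give AC50.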

[9] = Cell Viability - LYMP2-011 (AID 969);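 note: 0% = DMSO only and full inhibition = 92 µM tetraoctylammonium bromide; nearly all actives have a fitted effect of over 60% in size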
Procedure, shortened: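 Luminescent ATP read-out (CellTiter-Glo, 30 min RT) after 24 hr compound exposure at 37 C in human lymphoblastoid cells, 2500 cells/well. Decreasing ATP indicates cytotoxicity; AC50 from standard Hill fit.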

[10] = Cell Viability - LYMP2-013 (AID 970);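 note: 0% = DMSO only and full inhibition = tetraoctylammonium bromide control; nearly all actives have a fitted effect of over 55% in size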
Procedure, shortened: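 CellTiter-Glo luminescence (cellular ATP) read after 30 min at RT. Cells: human lymphoblastoid line, 2500/well, 24 hr compound exposure at 37 C. Tetraoctylammonium bromide positive control; AC50 via standard Hill fit of qHTS titrations.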

[11] = Cell Viability - LYMP2-015 (AID 971);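 note: 0% = DMSO only and full effect = 92 µM tetraoctylammonium bromide; nearly all actives have a fitted effect of over 55% in size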
Procedure, shortened: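 qHTS cytotoxicity: 2500 cells/well, 5 hr 37 C, compound 24 hr 37 C, CellTiter-Glo 30 min RT, luminescence. Loss of ATP = toxicity; AC50 via standard Hill fit.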

[12] = Cell Viability - LYMP2-025 (AID 976);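 note: plate controls were DMSO only for no effect and tetraoctylammonium bromide control for full effect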
Procedure, shortened: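 CellTiter-Glo luminescence (cellular ATP) after 24 h compound exposure at 37 C; LYMP2-025 human lymphoblastoid cells, 2500/well, complete medium. Tetraoctylammonium bromide positive control. AC50 by Hill equation fit of qHTS concentration-response.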

[13] = Cell Viability - LYMP2-006 (AID 978); note: % is set by controls: 0 for no effect and ±100 for the full control effect; nearly all actives have a fitted effect of over 60% in size
Procedure, shortened: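 Potency values are Hill-fit AC50s for decreases in intracellular ATP (CellTiter-Glo luminescence). LYMP2-006 lymphoblastoid cells, 2500 per well, were exposed to compound in complete culture medium for 24 hr at 37 C.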

[14] = Cell Viability - LYMP2-008 (AID 980); note: % is set by controls: 0 for no effect and ±100 for the full control effect; nearly all actives have a fitted effect of over 60% in size
Procedure, shortened: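 Luminescent ATP read-out (CellTiter-Glo, 30 min RT) after 24 hr compound exposure at 37 C of human lymphoblastoid cells in complete medium. Decrease in ATP taken as cytotoxicity; AC50 derived by standard Hill fit of qHTS concentration-response data.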

[15] = Cell Viability - LYMP1-002 - Assay at 24 hr (AID 993); note: % is set by controls: 0 for no effect and ±100 for the full control effect
Procedure, shortened: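 CellTiter-Glo luminescence (intracellular ATP) after 24 h compound exposure, 37 C, in LYMP1-002 human lymphoblastoid cells; decreased ATP taken as cytotoxicity. AC50 from standard Hill fit of concentration-response curves.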

[16] = Cell Viability - LYMP1-002 - Assay at 40 hr (AID 994)
Procedure, shortened: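 qHTS cytotoxicity; 2500 cells/well, 5 hr 37 C settle, compound 40 hr 37 C. CellTiter-Glo, 30 min RT, luminescence (ATP). Concentration-response, Hill fit → AC50. Pos. ctrl tetraoctylammonium bromide.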

[17] = molecular target: Peroxisome proliferator-activated receptor delta (Homo sapiens) (UniProt Q03181); assay: qHTS assay for small molecule agonists of peroxisome proliferator-activated receptor delta signaling (AID 588534; calls by dose curve;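 note: 0% = DMSO basal wells and 100% = positive control agonist at 10 µM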)
Procedure, shortened: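 Titration series tested in agonist mode on beta-lactamase reporter cells; 18 hrs at 37 C after a 5 hr pre-incubation. Readout: CCF4 fluorescence, 2 hrs RT. Hill equation gives EC50 and maximal response.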

[18] = molecular target: Peroxisome proliferator-activated receptor alpha (Homo sapiens) (UniProt Q07869); assay: qHTS assay for small molecule agonists of the peroxisome proliferator-activated receptor alpha (PPARalpha) signaling pathway (AID 651778); details: PathHunter PPARalpha complementation, chemiluminescence, 6 h; stronger effect = higher value; note: % of control where 0% means no effect
Procedure, shortened: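 Chemiluminescence from complemented enzyme reported PPARalpha activation in cells after 6 hr of compound treatment at 37 C. The detection reagent was incubated for 60 min at room temperature, and compounds were scored as agonists.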

[19] = qHTS assay for small molecule agonists of the antioxidant response element (ARE) signaling pathway measured by Nrf2-dependant transcriptional activity (AID 720636; active = well fitted curve in the direction sought with a large enough effect in the repeat runs; an effect the other way counts as inactive or inconclusive; note: % of control where 0% means no effect)
Procedure, shortened: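 ARE-luc HepG2 cells carrying an Nrf2-responsive luciferase reporter were plated in medium with 1% dialyzed FBS, left 6 hr at 37 C to attach, then exposed to compound for 16 hr. Luciferase luminescence was read after ONE-Glo addition.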

[20] = Cell Viability - LYMP2-005 (AID 967);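 note: plate controls were DMSO only for no effect and 92 µM tetraoctylammonium bromide control for full effect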
Procedure, shortened: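 LYMP2-005 human lymphoblastoid cells (2500/well) were treated with compounds for 24 h at 37 C. Intracellular ATP was then measured by CellTiter-Glo luminescence after 30 min at room temperature. AC50 values came from Hill-equation fits of qHTS concentration-response data.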

Peroxisome proliferator-activated receptor delta (Homo sapiens), sequence (Q03181 whole entry, looked up): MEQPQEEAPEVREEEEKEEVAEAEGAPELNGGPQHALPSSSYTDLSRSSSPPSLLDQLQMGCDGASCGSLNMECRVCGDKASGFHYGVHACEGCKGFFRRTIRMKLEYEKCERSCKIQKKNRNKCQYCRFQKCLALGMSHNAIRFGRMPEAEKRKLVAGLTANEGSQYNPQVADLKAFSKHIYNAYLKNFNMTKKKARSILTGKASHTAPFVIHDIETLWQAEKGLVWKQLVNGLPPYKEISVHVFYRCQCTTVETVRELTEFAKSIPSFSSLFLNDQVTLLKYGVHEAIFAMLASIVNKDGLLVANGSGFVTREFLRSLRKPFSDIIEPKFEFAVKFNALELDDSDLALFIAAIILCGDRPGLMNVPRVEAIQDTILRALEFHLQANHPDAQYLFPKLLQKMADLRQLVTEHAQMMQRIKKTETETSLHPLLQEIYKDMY
Peroxisome proliferator-activated receptor alpha (Homo sapiens), sequence (Q07869 whole entry, looked up): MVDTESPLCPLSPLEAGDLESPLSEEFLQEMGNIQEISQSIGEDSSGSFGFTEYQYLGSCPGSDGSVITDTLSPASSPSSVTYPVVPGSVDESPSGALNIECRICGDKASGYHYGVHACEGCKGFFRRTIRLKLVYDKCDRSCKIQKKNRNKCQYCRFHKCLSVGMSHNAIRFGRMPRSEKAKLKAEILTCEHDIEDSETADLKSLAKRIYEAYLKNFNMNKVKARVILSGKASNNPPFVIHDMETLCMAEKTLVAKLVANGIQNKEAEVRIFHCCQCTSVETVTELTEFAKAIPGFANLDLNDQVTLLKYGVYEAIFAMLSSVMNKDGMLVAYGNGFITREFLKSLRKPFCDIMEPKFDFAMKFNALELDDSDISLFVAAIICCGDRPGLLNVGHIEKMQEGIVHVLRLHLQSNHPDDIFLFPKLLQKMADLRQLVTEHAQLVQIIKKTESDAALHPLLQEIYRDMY

CN=C=S
inactive: activity change, negative = cytotoxicity [1] -7.58% | outcome [2] | outcome [3] | outcome [4] | Potency [5] | Potency [6] | Potency [7] | Potency [8] | Potency [9] | Potency [10] | Potency [11] | Potency [12] | Potency [13] | Potency [14] | Potency [15] | Potency [16] | outcome [17] | max response [18] -2.7% and -1.5% | outcome [19]

C=CCOC(=O)c1ccccc1N
inactive: activity change, negative = cytotoxicity [1] 1.61% | outcome [2] | outcome [3] | outcome [4] | Potency [5] | Potency [6] | Potency [7] | Potency [8] | Potency [20] | Potency [9] | Potency [10] | Potency [11] | Potency [12] | Potency [13] | Potency [14] | Potency [15] | Potency [16] | outcome [17] | max response [18] 1.13% | outcome [19]

Nc1ccccc1Cl
inactive: activity change, negative = cytotoxicity [1] 0.502% | outcome [2] | outcome [3] | outcome [4] | Potency [5] | Potency [6] | Potency [7] | Potency [8] | Potency [20] | Potency [9] | Potency [10] | Potency [11] | Potency [12] | Potency [13] | Potency [14] | Potency [15] | Potency [16] | outcome [17] | max response [18] -2.66% | outcome [19]

[O-][Br+2]([O-])O
inactive: activity change, negative = cytotoxicity [1] -3.27% and 7.55% | outcome [2] | outcome [3] | Potency [5] | Potency [7] | Potency [8] | Potency [20] | Potency [9] | Potency [10] | Potency [11] | Potency [12] | Potency [13] | Potency [14] | Potency [15] | Potency [16] | outcome [17] | max response [18] 8.01% and -0.25% | outcome [19]

ClCBr
inactive: activity change, negative = cytotoxicity [1] -7.64% | outcome [2] | outcome [3] | outcome [4] | Potency [5] | Potency [6] | Potency [7] | Potency [8] | Potency [20] | Potency [9] | Potency [10] | Potency [11] | Potency [12] | Potency [13] | Potency [14] | Potency [15] | Potency [16] | outcome [17] | max response [18] -7.14% | outcome [19]

C=CCc1ccc(OC)c(OC)c1
inactive: outcome [17]

C=C(Cl)Cl
inactive: activity change, negative = cytotoxicity [1] 3.46% | outcome [2] | outcome [3] | outcome [4] | Potency [5] | Potency [6] | Potency [7] | Potency [8] | Potency [20] | Potency [9] | Potency [10] | Potency [11] | Potency [12] | Potency [13] | Potency [14] | Potency [15] | Potency [16] | outcome [17] | max response [18] -2.47% | outcome [19]

CCSC(=O)Cl
inactive: activity change, negative = cytotoxicity [1] 2.21% | outcome [2] | outcome [3] | outcome [4] | Potency [5] | Potency [6] | Potency [7] | Potency [8] | Potency [20] | Potency [9] | Potency [10] | Potency [11] | Potency [12] | Potency [13] | Potency [14] | Potency [15] | Potency [16] | outcome [17] | max response [18] 0.356% | outcome [19]

OCC(Br)CBr (stereo unspecified)
inactive: activity change, negative = cytotoxicity [1] -8.1% | outcome [2] | outcome [3] | outcome [4] | Potency [5] | Potency [6] | Potency [7] | Potency [8] | Potency [20] | Potency [9] | Potency [10] | Potency [11] | Potency [12] | Potency [13] | Potency [14] | Potency [15] | Potency [16] | outcome [17] | max response [18] -5.97% | outcome [19]

Cc1ccc2ccccc2c1
inactive: activity change, negative = cytotoxicity [1] -3.22% | outcome [2] | outcome [3] | outcome [4] | Potency [5] | Potency [6] | Potency [7] | Potency [8] | Potency [20] | Potency [9] | Potency [10] | Potency [11] | Potency [12] | Potency [13] | Potency [14] | Potency [15] | Potency [16] | outcome [17] | max response [18] -0.593% | outcome [19]

Clc1nc(Cl)nc(Cl)n1
inactive: activity change, negative = cytotoxicity [1] -4.85% | outcome [2] | outcome [3] | outcome [4] | Potency [5] | Potency [6] | Potency [7] | Potency [8] | Potency [20] | Potency [9] | Potency [10] | Potency [11] | Potency [12] | Potency [13] | Potency [14] | Potency [15] | Potency [16] | outcome [17] | max response [18] -5.93% and -1.12% | outcome [19]

C[N+](C)(C)Cc1ccccc1
inactive: activity change, negative = cytotoxicity [1] -22% | outcome [2] | outcome [3] | outcome [4] | Potency [6] | Potency [7] | Potency [8] | Potency [20] | Potency [9] | Potency [10] | Potency [11] | Potency [12] | Potency [13] | Potency [14] | Potency [15] | Potency [16] | outcome [17] | max response [18] -5.46% and 0.269% | outcome [19]

c1ccc(OP(Oc2ccccc2)Oc2ccccc2)cc1
inactive: activity change, negative = cytotoxicity [1] 6.82% | outcome [2] | outcome [3] | outcome [4] | Potency [5] | Potency [6] | Potency [7] | Potency [8] | Potency [20] | Potency [9] | Potency [10] | Potency [11] | Potency [12] | Potency [13] | Potency [14] | Potency [15] | Potency [16] | max response [18] -2.33% and -1.84% | outcome [19]
